Screens as filed in PubChem BioAssay.
Most compounds without a hit are left out; they make up all but 1.6% or so of the library.
KCNQ2 enhance: potentiators of rat KCNQ2 potassium channel. O88943. 310,000 compounds, 0.54% hits. CHO-K1 KCNQ2, FluxOR thallium flux fluorescence; stronger effect = higher value. AID 2239. B-score at 10 µM;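 active = fluorescence ratio B-score at least 3 SD of library B-scores, with initial fluorescence B-score within 3 of them, cut at about 5.3 in these data; same plate scores as AID 2156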;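 note: B-score of peak minus minimum over baseline fluorescence ratio after K+ and Tl+ stimulus; positive B-score means potentiation of KCNQ2 with more thallium influx and brighter signal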
KCNQ2 inh: blocks the rat KCNQ2 potassium channel. O88943. CHO-K1 KCNQ2, FluxOR thallium flux, 20 min; stronger effect = lower value. B-score at 10 µM. 310,000 compounds, 1.1% hits. AID 2156;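 active = fluorescence ratio B-score at most minus 3 library SDs, with starting brightness B-score within 2 library SDs, cut at about -5.5 in these data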
Kir21 conf inh: confirmation of mouse Kir2.1 potassium channel inhibitors; AID 2032; shares compounds with KCNQ2 enhance; Tl flux remaining, % of negative control (stronger effect = lower value), % at 10 µM; Kir2.1-expressing cells, FluxOR thallium flux fluorescence; stronger effect = lower value; 2,300 compounds, 41% hits;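 active = Primary-screen hit whose thallium flux fell at least 3 control SD below untreated wells in both duplicates, with normal baseline fluorescence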;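 note: 0% = blank wells without stimulus and 100% = stimulated no-compound controls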
HEK293 Tl flux: counter-screen for Kir2.1 inhibitors: effect in parental HEK293 cells; shares compounds with KCNQ2 enhance; FluxOR thallium flux fluorescence; 0% = unstimulated blank wells; FluxOR signal as % of negative control (100 = no effect), % at 10 µM; 2,300 compounds, 19% hits; AID 2105;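 active = dye signal at least 3 control SD above or below untreated wells in both duplicates, raw fluorescence within 3, either direction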;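 note: percent is based on the flux ratio of peak minus minimum fluorescence over baseline F0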
CHO-K1 ctr: alters thallium flux in parental CHO-K1 cells, KCNQ2 counter-screen; 1,200 compounds, 43% hits; FluxOR thallium flux fluorescence; zero = vehicle mean+3SD, 100% = vehicle-minus-blank window; AID 2282; shares compounds with KCNQ2 enhance; activity increase over 3SD of controls, % at 10 µM;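 active = signal rise of at least 3 SD above the untreated control mean, in both duplicate wells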;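 note: counter screen of KCNQ2 potentiator hits so any rise reflects channel-independent effects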
KCNQ1 pot spec: selectivity of KCNQ2 potentiators: effect on human KCNQ1. shares compounds with KCNQ2 enhance. CHO KCNQ1 stable, FluxOR thallium flux fluorescence; beyond 3SD, as % of vehicle-control signal. activation over 3SD threshold, % at 10 µM. 1,200 compounds, 28% hits. AID 2283;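 active = fluorescence ratio rise of at least 3 SD of vehicle wells above their mean, in both replicate wells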;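 note: 0% = vehicle mean plus 3 SD and 100% = vehicle minus unstimulated blank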
Target sequence (P51787 whole entry, looked up): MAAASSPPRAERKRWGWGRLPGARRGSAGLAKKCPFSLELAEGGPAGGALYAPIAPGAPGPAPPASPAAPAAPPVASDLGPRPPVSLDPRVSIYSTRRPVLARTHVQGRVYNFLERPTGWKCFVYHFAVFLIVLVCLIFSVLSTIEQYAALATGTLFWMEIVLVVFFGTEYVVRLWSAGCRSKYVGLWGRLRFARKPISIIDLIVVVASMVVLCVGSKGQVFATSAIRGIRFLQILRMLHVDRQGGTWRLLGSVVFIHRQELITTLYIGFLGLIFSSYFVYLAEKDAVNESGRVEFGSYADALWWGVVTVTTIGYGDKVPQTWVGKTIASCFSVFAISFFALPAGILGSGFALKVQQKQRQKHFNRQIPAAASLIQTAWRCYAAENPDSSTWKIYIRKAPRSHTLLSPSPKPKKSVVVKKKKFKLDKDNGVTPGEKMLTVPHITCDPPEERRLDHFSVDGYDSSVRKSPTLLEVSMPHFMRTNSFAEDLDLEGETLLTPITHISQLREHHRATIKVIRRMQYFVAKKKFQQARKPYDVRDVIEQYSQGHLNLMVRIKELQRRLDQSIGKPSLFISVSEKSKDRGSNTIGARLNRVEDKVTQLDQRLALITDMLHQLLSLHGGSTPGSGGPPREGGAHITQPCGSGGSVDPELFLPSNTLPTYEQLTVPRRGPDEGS
KCNQ2 pot confirm: rat KCNQ2 channel potentiator confirmation | 1,200 compounds, 68% hits | shares compounds with KCNQ2 enhance | CHO-KCNQ2 cells, FluxOR thallium flux fluorescence | potentiation, less the hit threshold, % at 10 µM;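 active = fluorescence ratio rising 3 SD or more over the vehicle control mean in both replicates, plus primary screen hit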;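 note: peak minus minimum thallium fluorescence divided by baseline after K/Tl stimulus; 0% = vehicle mean plus 3 SD and 100% = vehicle minus unstimulated blank difference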
Kir2-1 sel: mouse Kir2.1 off-target activity of KCNQ2 potentiators; HEK293 Kir2.1, FluxOR thallium flux fluorescence; activity over 3SD threshold, % at 10 µM; AID 2345; shares compounds with KCNQ2 enhance; 1,200 compounds, 2% hits;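 active = fluorescence ratio rise of at least 3 SD above the vehicle-control mean, seen in both replicates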;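 note: 0% = vehicle mean plus 3 SD and 100% = vehicle minus no-stimulus blank window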
KCNQ2 W236L MoA: potentiates the retigabine-insensitive rat KCNQ2 W236L mutant channel. current increase over 3SD of negative controls (%), stronger effect = higher value, % at 25 µM. CHO KCNQ2-W236L, automated patch clamp current. AID 2558. shares compounds with KCNQ2 enhance. 940 compounds, 10% hits;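 active = current increase at least 3 SD of the untreated controls above them in both duplicate recordings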
* = called active by the depositor; i = inactive; . = no result given.

SMILES | KCNQ2 enhance | KCNQ2 inh | Kir21 conf inh | HEK293 Tl flux | others
COc1ccc(CCNCc2ccccc2F)cc1OC | 1.92 | i | . | .
Cc1ccc(-c2cc(-c3ccc(C)cc3)[n+](-c3ccc(C(=O)[O-])cc3)c(-c3ccc(C)cc3)c2)cc1 | . | i | i | i
Cc1nonc1-c1nc(-c2nonc2N)n[nH]1 | . | i | . | .
COc1cccc(C(=O)C2CCCN(Cc3ccc(F)cc3)C2)c1 (configuration not stated) | 1.47 | i | . | .
COc1ccc(CN2CCCC(C(=O)c3sccc3C)C2)cc1O (configuration not stated) | 0.95 | i | 56.5%* | i
O=c1cccc2n1CC1CC2CN(Cc2c(F)cccc2Cl)C1 (configuration not stated) | 0.97 | i | . | .
CCCCCn1c(=O)c(C(=O)NCCc2ccccc2)c(O)c2ccccc21 | . | i | . | .
Cc1ccc(CN2CCN(Cc3ccccc3F)CC2)cc1 | 0.52 | i | 42.5%* | i
Cc1c2cnn(CC(=O)N3CCC4(CC3)OCCO4)c(=O)c2c(C)n1Cc1ccc(F)cc1 | 2.19 | i | . | .
COP(=O)(OC)C(NC(=O)/C=C/c1ccccc1)C(Cl)(Cl)Cl (configuration not stated) | 0.03 | i | . | .
O=P(O)(O)/C=C(\Cl)c1ccccc1 | . | i | . | .
N=C1c2ccccc2CN1c1ccc(F)c([N+](=O)[O-])c1 | 0.14 | i | . | .
O=c1[nH]sc2cc(F)ccc12 | 6.9* | i | . | . | CHO-K1 ctr=-6.7;KCNQ1 pot spec=-16.4;KCNQ2 pot confirm=0.2*;Kir2-1 sel=-56.3;KCNQ2 W236L MoA=55.8%*
Cc1ccccc1-n1c(C)nc2ccsc2c1=O | 1.66 | i | . | .
O=c1[nH]c(=O)n(-c2ccccc2F)c(O)c1C=NCCC1=CCCCC1 | . | i | . | .
CN1CCN(c2nc3ccccc3o2)CC1 | . | i | . | .
Cc1ccc(-c2cc(-c3ccccc3)cc(-c3ccccc3)[n+]2-c2ccccc2)cc1 | . | i | 17.5%* | 59.0%*
CCOC(=O)c1c(NC(=O)c2c(N)n(CCCOC)c3nc4ccccc4nc23)sc2c1CCCC2 | 1.29 | i | . | .
CCOc1cccc(C2NCc3ccccc3-n3cccc32)c1O (configuration not stated) | -6.75 | -6.75* | . | .
C=C(CO)CC1CC(O)[C@]2(C)OC3CC4OC5C[C@]6(C)O[C@]7(C)CCC8OC9C[C@]%10(C)OC%11C(C)=CC(=O)OC%11CC%10OC9C[C@@H](C)C8OC7CC6O[C@]5(C)C/C=C\C4OC3CC2O1 (some centres not stated) | 0.1 | i | . | .
O=C([O-])c1ccc(-[n+]2c(-c3ccccc3)cc(-c3ccccc3)cc2-c2ccccc2)cc1 | . | i | . | .
CCNC(=O)NC(=O)C(C)OC(=O)c1c(C)nn(Cc2ccccc2)c1Cl (configuration not stated) | 0.46 | i | . | .
Cc1cc(OCC(=O)N2CCC(C(=O)O)CC2)c2c3c(c(=O)oc2c1)CCCC3 | . | i | . | .
COc1ccc(C2SCC(=O)Nc3c2c(C)nn3-c2ccccc2)cc1 (configuration not stated) | 0.6 | i | . | .
CC(=O)c1c(C)[nH]c(C(=O)N2CCC3(CC2)OCCO3)c1C | . | i | . | .
SMILES | KCNQ2 enhance | KCNQ2 inh | Kir21 conf inh | HEK293 Tl flux | others
CCc1ccc(CN2CCN(Cc3ccc(SC)cc3)CC2)cc1 | . | i | 27.0%* | i
CCCCCSc1cc(OC)c(CCN(C)C)cc1OC | 0.11 | i | 45.0%* | i
c1ccc(CNc2c3c(nc4ccccc24)CCC3)cc1 | 0.24 | i | i | i
O=C(Nc1ccc(F)cc1)c1c(O)c2c(n(Cc3ccccc3)c1=O)CCCC2 | . | i | . | .
COc1ccc2c(c1)/C(=C/c1cnc[nH]1)C(=O)N2 | 6.81* | i | i | i | CHO-K1 ctr=-5.7;KCNQ1 pot spec=-17.2;KCNQ2 pot confirm=10.4*;Kir2-1 sel=-45.5;KCNQ2 W236L MoA=i
O=C1NC(=O)C2(Cc3ccccc3N3CCCC32)C(=O)N1c1cccc(Cl)c1 (configuration not stated) | . | i | . | .
CCOc1ccc(-c2cc(C)[n+](CCc3ccc(OC)c(OC)c3)c(-c3ccc(OCC)cc3)c2)cc1 | -5.78 | -5.78* | . | .
O=C1C2CCN(CC2)C1Cc1ccc(OCc2ccccc2)cc1 (configuration not stated) | 0.66 | i | . | .
Cc1ccc(OCC(=O)N2CCN(C3CCC(c4ccccc4)CC3)CC2)cc1 (configuration not stated) | -6.25 | -6.25* | . | .
Cc1ccc(/C=C2/Sc3ccc(C(=O)N4CCC5(CC4)OCCO5)cc3NC2=O)cc1 | 0.55 | i | . | .
Cc1cccc(CN2CCN(Cc3ccc(Cl)cc3)CC2)c1 | . | i | 23.5%* | i
CC(Cc1ccccc1)NC(=O)Cc1ccc([N+](=O)[O-])cc1 (configuration not stated) | 1.17 | i | . | .
CC1=CC2/C=C(\C)CCC(O)C(O)/C=C/C(=O)C23C(=O)NC(CC(C)C)C3C1C (configuration not stated) | . | i | 63.5%* | i
Cc1cccc(OP(=O)(NCc2ccccc2)Oc2cccc(C)c2)c1 | . | i | . | .
COC(=O)C1=C(c2cc3ccccc3o2)C[C@@H]2CC[C@H]1N2C(=O)NCc1ccc(C(F)(F)F)cc1 | 2.07 | i | . | .
CC(=O)O[C@]1(C)C(=O)OC/C2=C/CN(C)CCC(OC(=O)[C@@](O)(C(C)O)C[C@H]1C)C2=O (some centres not stated) | 1.41 | i | . | .
CCOc1ccc(N=C2SCCCN2C)cc1 | 2.57 | i | . | .
COC(=O)N(c1ccccc1)P(=O)(Oc1ccccc1)Oc1ccccc1 | . | i | . | .
CN=C(SCc1cc2c(cc1Cl)OCO2)c1c(O)n(C)c(=O)n(C)c1=O | 2 | i | . | .
COc1ccc(CN2CCCC(C(=O)c3ccc(Cl)cc3)C2)c(O)c1 (configuration not stated) | . | i | 67.5%* | i
c1ccc2c(CN3CCCCC3)c[nH]c2c1 | . | i | . | .
C[C@]12CCC3[C@@H](CCC4=CC(=O)CC[C@@]43C=O)C1CCC2=O (some centres not stated) | . | i | . | .
c1ccc(-c2ccc(-c3n(-c4ccccn4)c4ccccc4[n+]3-c3ccccn3)cc2)cc1 | -7.71 | -7.71* | . | .
COc1ccc(CN2CCN(C(=O)Cc3ccccc3)CC2)cc1Br | . | i | . | .
CC1CCCC(C)N1/N=C/c1c[nH]c2ccc(Br)cc12 (configuration not stated) | . | i | . | .
SMILES | KCNQ2 enhance | KCNQ2 inh | Kir21 conf inh | HEK293 Tl flux | others
CCCCn1c(O)c(C(C)=NCCc2ccccc2)c(=O)[nH]c1=O | 0.51 | i | . | .
O=C1NC(=O)C2(Cc3ccccc3N3CCCC32)C(=O)N1Cc1ccccc1 (configuration not stated) | . | i | . | .
Cc1[nH]c2ccc(OC(F)(F)F)cc2c1CCNCc1ccc(Cl)cc1 | -7.73 | -7.73* | 16.0%* | i
CC(=O)Nc1nnc(CCN(CCc2nnc(NC(C)=O)s2)[N+](=O)[O-])s1 | . | i | . | .
Cc1cccc(CN2CCN(c3ccc(Cl)cc3)CC2)c1 | . | i | . | .
CCCN(CC1CC1)CC(O)c1ccccc1 (configuration not stated) | . | i | . | .
Cc1nc2ccccc2c(=O)n1/N=C/c1cc(Br)cc(Br)c1O | 8.05* | i | i | i | CHO-K1 ctr=11.1*;KCNQ1 pot spec=-15.3;KCNQ2 pot confirm=-25.7;Kir2-1 sel=-33.2
